# Compounds without any hit were thinned out: in the full panel of roughly 83,000, 20% have a hit.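 Step 1: grow cells in 96-well plates. Step 2: add test compound at a single concentration. Step 3: incubate 48 h. Step 4: record percent growth.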 A number with no mark means an inactive call. Activity calls are given as the source filed them. Rule for the calls: active = growth percent below 10; inactive = the rest.
# Tested on: NCI-H522 lung
# Assay: NCI-60 one-dose screen, 48 h (100 = growth as untreated, 0 = no growth, -100 = all killed)
# Details: 10 µM unless noted
row,SMILES,growth
1,COc1ccc(OC)c(N(CCN2C(=O)c3ccccc3C2=O)C(=O)CCl)c1,-73.3% (active)
2,O=C(NC1CCN(Cc2ccccc2)CC1)c1cc(C(=O)NC2CCN(Cc3ccccc3)CC2)cc(C(=O)NC2CCN(Cc3ccccc3)CC2)c1,-67.7% (active)
3,CCOC(=O)c1c(Cl)c2c(n1Cc1ccccc1)-c1oncc1CCC2,35.7%
4,O=C(/C=C/c1ccccn1)c1ccc(OCc2nnc(-c3ccc(Cl)cc3)o2)cc1,63.7%
5,CSc1nc2c(c(=O)n1C)N=C1c3ccccc3C(=O)C1C(c1ccccc1)N2 (centres undefined),103%
6,CC/C=C\C[C@H](O)C/C=C1/C(=O)C=C[C@@H]1C/C=C\CCCC(=O)OCCS(=O)(=O)c1ccccc1,-7.61% (active)
7,Cc1cc(Nc2ccc(OCc3ccccc3)cc2)nc2cc(O)ccc12,53.2%
8,CSc1nc2c(c(=O)[nH]1)N=C1c3ccccc3C(=O)C1C(c1ccc(F)cc1)N2 (centres undefined),75.9%
9,CCOc1ccccc1CN1CCc2nc3cc(C(C)(C)C)[nH]n3c(=O)c2C1,77.1%
10,O=C(NC(=S)Nc1cccc(NC(=S)NC(=O)c2ccccc2)c1)c1ccccc1,-9.46% (active)
11,CCOC(=O)c1c2c(n3cccc(Cl)c13)C(=O)c1ncccc1C2=O,81.3%
12,O=C(NN1C(=O)CSC1c1ccc(Cl)cc1)c1[nH]c2ccc(F)cc2c1-c1ccccc1 (centres undefined),74.4%
13,COc1ccc(-n2c(C(O)c3ccccc3)nn(CN3CCOCC3)c2=S)cc1 (centres undefined),89.9%
14,CCCC(=O)CC(C)=O.CCCC(=O)CC(C)=O.[Cu],91%
